Bioassay records: PubChem, National Center for Advancing Translational Sciences (NCATS)
An excerpt weighted towards active compounds, which were near 5.5% of everything screened.
CtBP-E1A inh: inhibitors of CtBP/E1A interaction. AlphaScreen GST-E1A/His-CtBP binding, 1536-well; stronger effect = lower value. 0.49% of 340,000 active. activity change, % (concentration not given with the values). AID 651724; in the data active means activity change below about -65%; inconclusive means mostly about -30% to -63%; further: on the % scale 0 is the no-effect control and ±100 the full control effect
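GST-E1A and His-tagged CtBP (125 nM each as 5X stock) were preincubated with pin-transferred compound for 2 h at 37 °C in the dark, then glutathione donor and nickel acceptor beads were added for 1 h before AlphaScreen reading.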
CBFb-RUNX1 inh: inhibitors of human CBF-beta and RUNX1 interaction. Q01196+Q13951. AID 1477. AlphaScreen CBFb-His/RUNX1-biotin binding, biochemical. Potency, µM (doses to about 59.8 µM), for inactives: at the top dose activity, negative = inhibition, actives largely listed as inhibitors. 230,000 tested, under 10 active; further: % of control where 0% means no effect
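Proteins preincubated together for 20 min at RT before compound addition; 15 min later, nickel and streptavidin beads were added and left 90 min prior to AlphaScreen measurement.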
VP16 counter: counter-screen for ROR gamma inhibitors: Gal4-VP16 reporter; Drosophila S2 Gal4-VP16 UAS-luciferase, luminescence, 20 h; Potency, µM (titrated, usually from 53.6 µM), for the others: at the highest dose activity, negative = inhibition, actives largely listed as inhibitors; 3.5% of 310,000 active; AID 2546;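 further: Gal4-VP16 expression switched on by copper sulfate through the metallothionein promoter; potency means the concentration at half of the fitted maximal effect; on the % scale 0 is the no-effect control and ±100 the full control effect; nearly all actives have a fitted effect of over 50% in size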
RORg inh: ROR gamma (mouse) transcription inhibition; P51450; Potency, µM (top dose mostly 53.6 µM), inactives show at the top dose activity change, negative = inhibition, actives largely listed as inhibitors; 5.4% of 310,000 active; AID 2551; Drosophila S2 Gal4-RORgamma UAS-luciferase reporter, 20 h; further: potency means the concentration at half of the fitted maximal effect; on the % scale 0 is the no-effect control and ±100 the full control effect; nearly all actives have a fitted effect of over 60% in size
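Stably transfected Drosophila Schneider cells are the test system, with ROR gamma fused to Gal4 and luciferase under UAS control; luminescence is read after 20 hr of 700 uM copper sulfate induction at ambient temperature.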
MBNL1 CUG block: blocks human MBNL1 binding to CUG repeat RNA | Q9NR56 | TR-FRET MBNL1-His/biotin-(CUG)12 binding, 665/545 ratio | Potency, µM (series often up to 57.5 µM), without a hit: at the highest dose activity change, negative = inhibition, hits mostly inhibitors | 0.036% of 280,000 active | AID 2675; active means well fitted inhibition curve with a large enough effect in the signal ratio, with a control signal flat, not every such curve was filed as active; inconclusive means small, poorly fitted or top-dose-only effect, or effect the other way, or a change in a side signal; inactive means no such curve, though single readings can be large or run the other way; the % refers to the signal ratio; further: potency means the concentration at half of the fitted maximal effect; on the % scale 0 is the no-effect control and ±100 the full control effect
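Inhibition of protein-RNA binding appears as loss of TR-FRET between terbium anti-His antibody on MBNL1-His and streptavidin-XL665 on biotin-(CUG)12. Activity is normalized to buffer-only and uninhibited-complex controls.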
Six1-Eya2 inh: inhibitors of human Six1/Eya2 interaction. AID 651725. AlphaScreen GST-Six1/His-Eya2 binding, biochemical; stronger effect = lower value. Q15475+O00167. activity change, % (test concentration not listed). 0.56% of 360,000 active; in the data active means activity change below about -65%; inconclusive means mostly about -30% to -63%; further: on the % scale 0 is the no-effect control and ±100 the full control effect
Target sequence (O00167 whole entry, looked up): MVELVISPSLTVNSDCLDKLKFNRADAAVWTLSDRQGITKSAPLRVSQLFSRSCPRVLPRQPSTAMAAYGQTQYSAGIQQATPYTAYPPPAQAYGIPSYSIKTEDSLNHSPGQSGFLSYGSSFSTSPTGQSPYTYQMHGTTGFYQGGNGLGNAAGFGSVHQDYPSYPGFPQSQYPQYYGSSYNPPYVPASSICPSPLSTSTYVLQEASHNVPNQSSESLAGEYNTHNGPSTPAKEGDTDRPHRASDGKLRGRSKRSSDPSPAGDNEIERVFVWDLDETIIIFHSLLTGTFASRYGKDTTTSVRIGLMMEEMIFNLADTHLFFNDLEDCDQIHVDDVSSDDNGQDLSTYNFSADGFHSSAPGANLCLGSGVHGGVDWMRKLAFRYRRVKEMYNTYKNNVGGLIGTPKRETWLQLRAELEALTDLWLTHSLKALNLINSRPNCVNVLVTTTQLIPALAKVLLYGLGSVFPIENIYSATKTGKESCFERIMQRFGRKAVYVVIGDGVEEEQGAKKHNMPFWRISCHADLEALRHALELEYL
Target sequence (Q15475 whole entry, looked up): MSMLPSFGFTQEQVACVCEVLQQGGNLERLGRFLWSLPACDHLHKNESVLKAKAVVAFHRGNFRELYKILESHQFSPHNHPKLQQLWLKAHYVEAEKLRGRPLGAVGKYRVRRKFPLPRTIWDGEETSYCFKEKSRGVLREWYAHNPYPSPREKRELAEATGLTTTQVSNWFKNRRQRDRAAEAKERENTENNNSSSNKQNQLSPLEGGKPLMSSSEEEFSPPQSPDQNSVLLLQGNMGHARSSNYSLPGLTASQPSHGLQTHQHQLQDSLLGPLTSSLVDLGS
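Homogeneous AlphaScreen proximity assay pairing GST-Six1 with His-tagged Eya2 (added as 5X mix: 250 nM and 500 nM) in 50 mM Tris pH 8.0, 300 mM NaCl, 1 mM TCEP. Glutathione donor and nickel acceptor beads; 1 h, 37 °C, dark.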
The depositor's hits bear a star; ? = inconclusive; . = not tested or not shown; [ ] = another dose, or the depositor's remark. Unless noted, the call rests on the fitted dose curve; in most records, active means well fitted curve in the direction sought with a large enough effect; inconclusive means small, poorly fitted or top-dose-only effect, or another doubt; inactive means no such curve, though single readings can be large; an effect the other way counts as inactive or inconclusive.

SMILES	CtBP-E1A inh	CBFb-RUNX1 inh	VP16 counter	RORg inh	MBNL1 CUG block	Six1-Eya2 inh
O=c1c(-c2n[nH]c(=S)n2-c2ccccc2)cccn1Cc1cccc(Cl)c1	7	-6%	-9%	13µM*	29%	7
CCn1c(-c2cc(Br)ccc2O)n[nH]c1=S	53	.	.	.	.	3
O=C(NC(=S)Nc1ccc(Cl)cn1)C(c1ccccc1)c1ccccc1	-5	0%	4µM*	4µM*	-10%	-5
O=C(NC(=S)NCCO)c1cn(-c2ccccc2)nc1-c1ccccc1	0	2%	?	10µM*	5%	2
COc1ccccc1NC(=S)NC1CCCCCC1	2	-3%	4µM*	6.3µM*	-12%	-1
C/C(=C\C(=S)Nc1ccccc1)Nc1ccccc1	1	0%	?	10µM*	-5%	4
Cc1ncc(CO)c(CO)c1OCC(O)CN1CCN(c2ccc(F)cc2)CC1 (configuration not stated)	2	.	.	.	.	1
Cn1c(=O)c2c(nc(Sc3ncccn3)n2Cc2ccc(Cl)cc2)n(C)c1=O	0	-3%	16µM*	-39%	3%	-2
CN(C)c1ccc(C(=O)N/N=C/c2ccccn2)cc1	-29	.	?	13µM*	30%	-23
CN1C(=S)SC(C)(NO)C1(C)C (configuration not stated)	-1	2%	?	16µM*	-6%	6
COc1ccc(C(=O)CC(=O)C(=O)Nc2ccc(OC)c(Cl)c2)cc1	2	.	9%	-7%	-5%	-9
Nc1nc2c(ncn2[C@@H]2O[C@H](CNCc3ccc4ncccc4c3)[C@@H](O)[C@H]2O)c(=O)[nH]1	7	.	.	.	.	6
COc1ccc(C2NC(=O)c3ccccc3O2)cc1 (configuration not stated)	1	.	2%	-21%	6%	-3
CC1(Oc2cnc(Cl)c3ccccc23)CCN(Cc2ccc(OC(F)(F)F)cc2)C1 (configuration not stated)	8	.	.	.	.	9
Cc1ccc(NC(=O)c2cc(C)n(-c3ccccc3)c2C)cc1	-15	-16%	6.3µM*	4.5µM*	-6%	-25
Cc1ccccc1NC(=S)NCc1ccc2[nH]c3c(c2c1)CCCC3	-3	-2%[2.36 µM]	3.5µM*	1.6µM*	-16%	-23
O=C(Nc1cccc(-c2nnc(-c3ccco3)o2)c1)c1ccccc1	-24	3%	-5%	-3%	3%	?
CCn1nnc(NC(=O)c2cccnc2)n1	-3	-1%	-12%	-5%	9%	-2
O=C(CCCCCNc1nc(=S)[nH]c2ccccc12)NCc1ccccc1Cl	.	0%	?	18µM*	3%	.
COc1cc(C(=O)NC(=S)Nc2ccc(Cl)cn2)cc(OC)c1OC	0	.	11µM*	5µM*	-7%	-10
COC(=O)[C@@]1(Cc2ccccc2)[C@H]2c3cc(C(=O)N4CCCC4)n(Cc4cc(F)cc5c4OCOC5)c3C[C@H]2CN1C(=O)c1ccccc1	.	-22%	0%	9%	.	.
COc1cc(NC(=O)CN2C(=O)CN(C)C2=O)c(C)cc1[N+](=O)[O-]	-2	10%	7%	2%	?	0
Cc1ccc(-c2cc(-c3ccc(F)cc3)n[nH]2)c(O)c1	0	.	7.1µM*	5.6µM*	-2%	-10
COc1cc(C(=O)Oc2ccccc2/C=N/NC(=O)c2ccc(C)c(Cl)c2)cc(OC)c1OC	11	3%	?	5µM*	-7%	-6
Cc1ccc(-n2c(=S)[nH]c3sc4c(c3c2=O)CCC4)cc1	1	-7%	3.5µM*	1.1µM*	8%	0
CCOC(=O)C1=CCN(S(=O)(=O)c2ccccc2Cl)C1c1cccc(C)c1 (configuration not stated)	1	.	.	.	.	9
C=CCn1c(=S)[nH]c2cc(C(=O)N3CCN(c4ccccc4OC)CC3)ccc2c1=O	-8	.	.	.	.	-3
CN(CCc1ccccc1)C(C(=O)Nc1ccc2c(c1)OCCO2)c1ccnc2ccccc12 (configuration not stated)	-11	.	.	.	.	-14
